# Screening data deposited in PubChem by National Center for Advancing Translational Sciences (NCATS).
# Compounds with a hit are over-represented: about 1.3% of the library has one in this group of screens.
# PKM2 act: increases activity of human pyruvate kinase M2 | P14618 | purified PKM2, Kinase-Glo ATP luminescence, activation; response scale: 0% is enzyme alone, no compound | Potency, µM (titrated, usually from 57.5 µM), for inactives: top-dose activation, most hits filed as activators | hit rate 0.34% among 260,000; note: nearly all actives have a fitted effect of over 55% in size
#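 Purified hPK-M2 (>95%) run at intermediate activity with 0.1 mM ADP and 0.5 mM PEP in 50 mM imidazole pH 7.2, KCl, MgCl2; 1 h room temperature. ATP formed read by Kinase-Glo luminescence; normalized to uninhibited and no-enzyme controls.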
# GALK inh: galactokinase (human) inhibition; Potency, µM (highest dose often 57.5 µM), without a hit: at the highest dose activity change, negative = inhibition, hits mostly inhibitors; Purified GALK, Kinase-Glo residual ATP luminescence; hit rate 0.007% among 270,000; P51570
#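 Galactose (100 uM) and ATP (35 uM) were turned over by 5 nM GALK for 1 h at RT. Kinase-Glo Plus then converted the remaining ATP into a luminescent signal.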
# TrxR1 substrate: rat thioredoxin reductase 1 substrate activity | purified TrxR1 substrate turnover, NADPH consumption readout | Potency, µM (top dose mostly 114 µM), for inactives: at the highest dose activity change, negative = substrate turnover | hit rate 0.01% among 390,000; note: nearly all actives have a fitted effect of over 50% in size
# Target sequence (O89049 whole entry, looked up): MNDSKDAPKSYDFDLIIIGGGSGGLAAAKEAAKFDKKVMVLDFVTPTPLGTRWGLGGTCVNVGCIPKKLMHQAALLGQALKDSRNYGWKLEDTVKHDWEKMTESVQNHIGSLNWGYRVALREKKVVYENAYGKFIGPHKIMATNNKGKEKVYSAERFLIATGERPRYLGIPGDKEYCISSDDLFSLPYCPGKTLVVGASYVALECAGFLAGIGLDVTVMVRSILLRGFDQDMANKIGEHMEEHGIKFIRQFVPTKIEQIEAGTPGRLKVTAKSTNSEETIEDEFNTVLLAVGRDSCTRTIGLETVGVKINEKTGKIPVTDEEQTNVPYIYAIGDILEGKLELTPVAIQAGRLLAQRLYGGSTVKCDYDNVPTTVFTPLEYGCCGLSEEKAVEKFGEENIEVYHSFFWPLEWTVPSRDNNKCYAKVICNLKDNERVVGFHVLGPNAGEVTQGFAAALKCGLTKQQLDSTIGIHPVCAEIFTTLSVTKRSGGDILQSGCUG
#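 Rat TrxR1, dispensed at 90 nM, was prereduced with 400 uM NADPH (final) for 5 min at ~22 deg C, then incubated with compound 15 min before 400 uM selenite. A first-read NADPH fluorescence drop versus no-compound background flagged substrates.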
# IDH1 R132H inh: blocks human mutant IDH1 R132H enzyme. AID 602179. IDH1-R132H enzyme, NADPH consumption, diaphorase/resazurin fluorescence. Potency, µM (top dose mostly 76.6 µM), without a hit: top-dose activity change, negative = inhibition, actives largely listed as inhibitors. O75874. hit rate 0.093% among 390,000; note: nearly all actives have a fitted effect of over 65% in size
#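 IDH1-R132H (0.5 ug/mL) preincubated 30 min with compound, then NADPH (0.016 mM) and alpha-KG (2 mM) added; 80 min at RT, pH 7.5. Remaining NADPH coupled via diaphorase/resazurin to fluorescence (540/590 nm); concentration-response curves normalized to no-enzyme control.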
# TrxR1 inh: inhibitors of rat thioredoxin reductase 1 | O89049 | recombinant rTrxR1, NADPH fluorescence consumption, selenite substrate | Potency, µM (series often up to 114 µM), for inactives: at the highest dose activity change, negative = inhibition, most hits filed as inhibitors | hit rate 1% among 390,000 | AID 588453; note: nearly all actives have a fitted effect of over 65% in size
#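 Rat TrxR1 (90 nM in the dispensed reagent) was pre-reduced with 400 uM NADPH for 5 min at room temperature, then incubated with compound for 15 min. After 400 uM selenite was added, NADPH fluorescence (Ex 340/Em 450 nm) was followed for 8 min.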
# Anesthetic bind: candidate novel general anesthetic via apoferritin binding; P02791; apoferritin/1-aminoanthracene competitive binding, fluorescence; Potency, µM (series often up to 77.5 µM), for inactives: top-dose activity change, negative = displacement, usual class: inhibitors; hit rate 0.074% among 350,000; note: nearly all actives have a fitted effect of over 20% in size
# Target sequence (P02791 2-175 limits assumed): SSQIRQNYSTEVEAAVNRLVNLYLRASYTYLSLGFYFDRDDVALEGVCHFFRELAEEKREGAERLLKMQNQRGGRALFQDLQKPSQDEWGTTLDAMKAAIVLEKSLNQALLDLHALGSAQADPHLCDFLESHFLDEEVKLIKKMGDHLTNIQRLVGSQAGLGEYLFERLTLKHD
#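 Probe: 1-aminoanthracene (50% saturated, PBS). Protein: horse-spleen apoferritin, 10 uM. Incubation: 10 min, room temperature. Detection: 380 nm excitation, 535 nm emission. Analysis: normalized response, four-parameter Hill.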
# Starred values were filed as active, the others as inactive; ? = inconclusive; . = no result given; ! = not confirmed by another sample; [ ] = another dose, or the depositor's remark. Calls come from the whole dose curve; as a rule, active = well fitted curve in the direction sought with a large enough effect; inconclusive = small, poorly fitted or top-dose-only effect, or another doubt; inactive = no such curve, though single readings can be large; an effect the other way counts as inactive or inconclusive. % is set by controls: 0 for no effect and ±100 for the full control effect; potency is the fitted concentration of half-maximal effect.
SMILES,PKM2 act,GALK inh,TrxR1 substrate,IDH1 R132H inh,TrxR1 inh,Anesthetic bind
COc1ccc(CNC(=O)CCNS(=O)(=O)c2ccc3c(c2)CCCC(=O)N3)cc1,.,.,-7%,9%,9%,-11%
CCN1C(C(=O)c2ccccc2)=C(OC(=O)COc2ccc(C)cc2)c2ccccc2S1(=O)=O,.,.,-12%,-10%,20µM*,-4%
COc1ccc(C2Nc3ccccc3C(=O)N2Cc2ccco2)cc1CN1C(=O)c2ccccc2C1=O (configuration not stated),20µM*!,5%,-3%,-1%,-7%,-19%
CSc1nc(N)nc(SCC(=O)Nc2ccc(Cl)cc2)c1C#N,4µM*,-3%,2%[57.1 µM],0%,-1%[57.1 µM],?
COC(=O)C(NC(=O)COc1ccccc1)(Nc1nc2c(s1)CCCC2)C(F)(F)F (configuration not stated),1%,-3%,-7%,-2%,32µM*,6%
O=C(CC(Sc1ccc(Br)cc1)C(=O)O)c1ccc(Br)cc1 (configuration not stated),.,-7%,.,.,.,-11%
CCn1c(SCC(=O)Nc2sc3c(c2C#N)CCC(C(C)(C)C)C3)nnc1-c1ccco1 (configuration not stated),-1%,1%,-1%,-5%,-8%,28µM*
CC(C)CCNC(=O)c1cc2c(=O)n3ccccc3nc2s1,.,1%,106%,-7%,45µM*,162%
O=C1C2C(C(=O)N1/N=C/c1ccc([N+](=O)[O-])o1)C1C=CC2C12CC2 (configuration not stated),-3%,1%,-12%,7%,56µM*,-2%
COc1cc2c(cc1OC)C(c1cc(-c3cc(Cl)ccc3Cl)oc1C)=NCC2,.,.,7%,.,-7%,.
CCCCCCCCCC[n+]1ccc(/C=C/c2ccc(N(C)C)cc2)c2ccccc21,.,.,-14%,.,?,.
O=C(NC(=S)Nc1ccccn1)c1cncc(Br)c1,4%,2%,-2%,-8%,-19%,-2%
COc1ccc(OC)c(C2C(C(=O)Nc3ccccc3OC)=C(C)Nc3c(C(=O)Nc4ccc(F)cc4)cnn32)c1 (configuration not stated),.,.,10%,17%,21%,91%
C=CCc1cccc(/C=N/c2ncccc2O)c1O,2%,-3%,11%,7%,14µM*,-8%
CC(=O)c1ccc(OCc2cc(C(=O)N3CCCCCCC3)no2)cc1,.,-3%,-13%,4%,-12%,5µM*
CCC(=O)Oc1ccc(C/C(=N\O)c2ccc(O)cc2O)o1,9%,-1%,10%,-1%,10µM*,5%
COc1cc2c(NC3CCN(C)CC3)nc(N3CCN(C)CC3)nc2cc1OCCCN(C)C,.,.,67%,.,-34%,.
O=C1N=C(N2CCOCC2)S/C1=C/c1ccc(-c2ccc(F)cc2)o1,2%,5%,-2%,7%,-3%,-12%
Cc1cc(C)cc(NC(=O)N2CCC(CN3CCCCCC3)CC2)c1,.,.,7%,0%,-11%,-5%
Cn1cc([N+](=O)[O-])c(C(=O)Nc2ccc(C(=O)N3CCCCC3)cc2)n1,-3%,4%,4%[57.1 µM],-6%,-6%,-21%
Cc1ccc(CNC(=O)Cn2ccc3cc(S(=O)(=O)N4CCCC4)ccc32)o1,16µM*,7%,7%[57.1 µM],-4%,?,-10%
CC(C)(C)n1ncc2c(=O)n(Cc3ccc(C#N)cc3)cnc21,.,.,0%,.,-2%,.
Cc1ccc(CN(C)C(=O)CCc2nc3sc4c(c3c(=O)[nH]2)CCCC4)o1,19%,2%,-3%,1%,50µM*,-5%
C=CCNc1oc(-c2ccco2)nc1S(=O)(=O)c1ccccc1,13%,-7%,2%,1%,45µM*,-17%
COc1ccc(OC)c(CNC(=O)CN2CC(C)Sc3ccccc32)c1 (configuration not stated),.,.,-1%[57.1 µM],4%,16%[57.1 µM],-4%
SMILES,PKM2 act,GALK inh,TrxR1 substrate,IDH1 R132H inh,TrxR1 inh,Anesthetic bind
Fc1ccccc1Cn1nnc2c(NCCc3ccccn3)ncnc21,13µM*,-3%,-13%,-3%,-12%,-22%
COc1ccc(C(C)=O)cc1COC(=O)c1c(C)noc1C,8%,1%,-5%,6%,35µM*,-13%
COc1cccc(NC(=O)C2CCCN(c3ncnc4onc(-c5ccc(F)cc5)c34)C2)c1 (configuration not stated),.,.,1%,9%,7%,?
COc1ccc(NC(=S)Nc2ccc3snnc3c2)cc1,3%,1%,2%[57.1 µM],14%,21%[57.1 µM],-12%
COc1ccc2c(c1)CC(NC(=O)Nc1cc(Cl)ccc1OC)CO2 (configuration not stated),.,.,-2%[57.1 µM],0%,19%[57.1 µM],58%
COc1cc(/C=C2\N=C(C)OC2=O)cc(Cl)c1OC(C)=O,.,-2%,-5%,-1%,40µM*,1%
COc1cccc(-c2cc(C(=O)Nc3c(C)nn(Cc4ccccc4Cl)c3C)no2)c1,.,.,-3%,-14%,8%,-5%
C[n+]1c(/C=C/c2ccnc3ccccc23)cc(/C=C/c2ccnc3ccccc23)c2ccccc21,.,.,-12%,.,?,.
Cc1ccc(S(=O)(=O)N/N=C2/CC(=O)CC(C)(C)C2)cc1[N+](=O)[O-],0%,6%,-3%,3%,40µM*,-12%
Cc1cc2ccccn2c1C(=O)c1cccc([N+](=O)[O-])c1,1%,0%,12%[57.1 µM],15%,23%[57.1 µM],?
N#CC(C#N)=C1C=CC=CN1/C(=C\c1ccco1)C(=O)c1ccc(Br)cc1,24%,-3%,-5%,2%,1.1µM*,-13%
CN(C)c1ccc(C=c2c3ccccc3n3c2c2ccccc2[n+]3C)cc1,.,.,-19%,46µM*,32µM*,.
COc1ccc2c(c1OC)C(=O)N1c3ccccc3C(=O)N(c3ccccc3F)C21 (configuration not stated),-1%,1%,-1%,1%,2%,-15%
COc1ccc(C(C)=O)cc1CN(C)C,-4%,-1%,3%,-6%,8.9µM*,-6%
Cc1ccc(C)c(NC(=O)c2cnn(-c3cccc(F)c3)c2C2CCN(C(=O)OC(C)(C)C)CC2)c1,.,.,-8%,-8%,-4%,-12%
O=C1/C(=C/c2ccc(N3CCOCC3)o2)SC(=Nc2ccccc2)N1CCc1c[nH]c2ccccc12,?,-2%,-6%,-2%,10µM*,?
NC(=O)c1cc(N2C(=O)C=CC2=O)ccc1Cl,17%,2%,7%,2%,1µM*,-12%
O=[N+]([O-])c1cc(S(=O)(=O)C(F)(F)F)ccc1Sc1nc2ccccc2[nH]1,3%,1%,-13%,5%,8.9µM*,?
Cc1ccc(C)c(NC(=O)c2cc(S(=O)(=O)N3CCCCCC3)ccc2F)c1,.,.,-3%[57.1 µM],-3%,12%[57.1 µM],-11%
